Our source for the outcome and AC50 values is PubChem BioAssay (EPA / NIEHS).

Several values for one entry are separate records, joined by “and”; a condition that tells them apart may be missing. Equal values may be shown once. More than one record can exist for a structure, and the calls need not agree. Activity calls are given as the source filed them. The calls were made as follows: active = hit-call score of the fitted dose curve at least 0.9, where 1 is the maximum; inactive = score below 0.9.

Assay [1] is described as follows: ATG_CRE_CIS: Attagene CIS-FACTORIAL HepG2 Assay for human cAMP Responsive Element (CRE) binding protein 3 (AID 2282926). The following applies: HepG2 CRE cis-reporter, Attagene multiplexed mRNA; actives raise or lower the signal. The method in brief:
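HepG2 cells transiently transfected with a multiplexed reporter library (CRE-driven unit among them) were dosed for 24 h. Reporter mRNA was quantified by RT-PCR, fluorescent labelling, HpaI digestion and capillary electrophoresis, with bidirectional fitting against DMSO baseline.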

Assay [2] deals with CCAAT/enhancer-binding protein beta (Homo sapiens) (UniProt P17676). Kind of assay: ATG_C_EBP_CIS: Attagene CIS-FACTORIAL HepG2 Assay for human CCAAT/Enhancer Binding Protein (C/EBP) beta (AID 2282927). The conditions noted are these: HepG2 Attagene cis-factorial transcription factor reporter; actives raise or lower the signal. The method in brief:
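Endogenous transcription factor activity in human liver HepG2 cells is inferred from induction of a CEBPB-linked reporter mRNA. Exposure lasts 24 h; activity is fitted in both directions relative to DMSO.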

Assay [3] in a line: ATG_CMV_CIS: Attagene CIS-FACTORIAL HepG2 Assay for human CMV (Internal Marker) (AID 2282928).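 Also: endpoint acts as a background internal control marker rather than a target.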 The conditions noted are these: HepG2 CMV promoter reporter, transcription factor profiling; actives raise or lower the signal. The method in brief:
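Cell system: HepG2, transiently transfected multiple reporter units under cis promoters. Exposure: 24 h. Detection: RT-PCR, FAM labeling, HpaI digestion, capillary electrophoresis. Analysis: bidirectional, DMSO baseline.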

A short description of assay [4]: ATG_DR4_LXR_CIS: Attagene CIS-FACTORIAL HepG2 Assay for human Liver X Receptor (LXR), DR4 submotif (AID 2282929). The conditions noted are these: HepG2 Attagene DR4 cis-reporter, mRNA transcription; actives raise or lower the signal. In outline: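 Endogenous factor activity at a DR4 cis-element is read as reporter mRNA in transiently transfected HepG2 cells. Exposure lasts 24 h; transcripts are amplified, fluorescently labelled and sized by capillary electrophoresis, with DMSO as baseline.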

The target in assay [5] is Aryl hydrocarbon receptor (Homo sapiens) (UniProt P35869). Kind of assay: ATG_Ahr_CIS: Attagene CIS-FACTORIAL HepG2 Assay for human Aryl Hydrocarbon Receptor (Ahr) (AID 2282930). The conditions noted are these: HepG2 AhR cis-factorial reporter transcription; actives raise or lower the signal. In outline:
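Transient MRTU transfection of HepG2 → 24 h compound exposure → total RNA, oligo(dT) RT → PCR, 6-FAM extension, HpaI cut → CE fluorescence. DMSO = baseline; bidirectional curve fit.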

Assay [6] in a line: ATG_AP_1_CIS: Attagene CIS-FACTORIAL HepG2 Assay for human Activator Protein 1 (AP-1) (AID 2282931). The conditions noted are these: HepG2 Attagene cis-factorial AP-1 reporter mRNA; actives raise or lower the signal. In outline: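 Fluorescence of labelled PCR fragments separated by capillary electrophoresis gives reporter mRNA levels. HepG2 with transfected cis-regulated reporter units, 24 h exposure; DMSO serves as baseline for bidirectional curve fits.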

Assay [7] is described as follows: ATG_AP_2_CIS: Attagene CIS-FACTORIAL HepG2 Assay for human Activator Protein 2 (AP-2) (AID 2282932). The conditions noted are these: HepG2 AP-2 cis-reporter, Attagene transcription factor profiling; actives raise or lower the signal. The method in brief: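 HepG2, transient MRTU transfection, cis-regulated reporters; 24 h compound exposure; RNA isolated, RT-PCR, 6-FAM labelling, HpaI digest, CE fluorescence. DMSO = negative control/baseline, bidirectional fit.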

Assay [8] can be described thus: ATG_BRE_CIS: Attagene CIS-FACTORIAL HepG2 Assay for human Bone Morphogenetic Protein (BMP) Response Element (BRE) (AID 2282933). The conditions noted are these: HepG2 BMP response element reporter, Attagene transcription factor profiling; actives raise or lower the signal. The method in brief:
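Read-out: reporter mRNA induction quantified by RT-PCR and capillary electrophoresis after 24 h chemical exposure of transfected HepG2 cells. Endogenous factor activity on the BMP response element; gain or loss fitted against DMSO baseline.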

Assay [9] is described as follows: APR_HepG2_CellLoss_72hr: Apredica 72-hour HepG2 Assay for Cell Loss (AID 2282915). The following applies: high-content imaging. In outline: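 Cell number comes from Hoechst 33342-labelled nuclei, imaged at 20x after 3.7% formaldehyde fixation. Dosing was 0.39–200 uM, ten concentrations in duplicate, 0.5% DMSO final, for 72 h. Bidirectional fit relative to DMSO baseline.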

Assay [10] in a line: APR_HepG2_P-H2AX_72hr: Apredica 72-hour HepG2 Assay for H2AX Phosphorylation (AID 2282916).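 Also: phospho-histone H2A.x immunostain intensity per cell marking DNA damage.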 The following applies: imaging, actives raise or lower the signal. The method in brief:
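HepG2; cpd 0.39–200 uM ×10 conc, duplicates; 0.5% DMSO; 72 hr. Fix 3.7% formaldehyde 30 min RT, 0.5% Triton X-100 10 min. Anti-phospho-H2A.x 1:200 + Hoechst 2 ug/mL, 60 min RT; ArrayScan imaging.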

A short description of assay [11]: APR_HepG2_MitoMembPot_72hr: Apredica 72-hour HepG2 Assay for Mitochondrial Membrane Potential (AID 2282917). The conditions noted are these: imaging, actives raise or lower the signal. The method in brief:
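Membrane potential read by MitoTracker Red CMXRos (250 nM, 30 min, pre-fixation) fluorescence imaging of HepG2 after 72 hr exposure. Ten concentrations, 0.39–200 uM, duplicate wells, 0.5% DMSO; fitted in both directions against DMSO baseline.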

The nature of assay [12]: APR_HepG2_MitoticArrest_72hr: Apredica 72-hour HepG2 Assay for Mitotic Arrest (AID 2282918). The following applies: high-content imaging, actives raise or lower the signal. In outline:
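HepG2 cells were exposed for 72 hr to compound at 0.39–200 uM (10 concentrations, duplicate) in 0.5% v/v DMSO, fixed in 3.7% formaldehyde, immunostained for phospho-histone H3 with Hoechst 33342 and imaged by high-content fluorescence; bidirectional fits versus DMSO.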

A short description of assay [13]: APR_HepG2_MicrotubuleCSK_72hr: Apredica 72-hour HepG2 Assay for Microtubule CSK Stabilty (AID 2282919). The conditions noted are these: HepG2 microtubule cytoskeleton, high-content imaging, actives raise or lower the signal. In outline: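 Read-out is tubulin fluorescence intensity from high-content imaging of HepG2 cells, with nuclei identified by Hoechst 33342. Treatment lasts 72 h at 0.39–200 uM, and curves are fitted bidirectionally against the DMSO negative control.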

Assay [14] is described as follows: APR_HepG2_P-H2AX_24hr: Apredica 24-hour HepG2 Assay for H2AX Phosphorylation (AID 2282920). The following applies: high-content imaging, actives raise or lower the signal. The method in brief:
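HepG2 human liver cells were exposed for 24 hr to compounds at 0.39–200 uM in duplicate, with 0.5% v/v DMSO final. Fixed cells were immunostained for phospho-histone H2A.x plus Hoechst 33342, imaged by HCS fluorescence, and fitted bidirectionally against DMSO.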

Assay [15] is described as follows: APR_HepG2_StressKinase_72hr: Apredica 72-hour HepG2 Assay for Stress Kinase (AID 2282921). The following applies: HepG2 stress kinase (phospho-c-Jun) imaging, actives raise or lower the signal. In outline: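 Dose 0.39–200 uM (10 pts, duplicate), 0.5% DMSO; 72 h; fix 3.7% formaldehyde 30 min RT; Triton permeabilize; anti-phospho-c-Jun/Cy3 + Hoechst 60 min RT; image 20x; fit gain/loss vs DMSO.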

A short description of assay [16]: APR_HepG2_StressKinase_24hr: Apredica 24-hour HepG2 Assay for Stress Kinase (AID 2282922). The following applies: HepG2 stress kinase (phospho-c-Jun) imaging, actives raise or lower the signal. In outline: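 HepG2, 24 hr dosing, 0.39–200 uM in duplicate, 0.5% DMSO; formaldehyde fix (3.7%), 0.5% Triton X-100; anti-phospho-c-Jun + Cy3 secondary, Hoechst counterstain; ArrayScan imaging; bidirectional curve fit vs DMSO baseline.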

Assay [17] in a line: APR_HepG2_p53Act_72hr: Apredica 72-hour HepG2 Assay for p53 Activation (AID 2282923).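 Also: average cellular p53 protein immunofluorescence intensity in HepG2 cells.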 The conditions noted are these: high-content imaging, actives raise or lower the signal. In outline: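 10-pt conc. 0.39–200 uM, duplicate, 0.5% DMSO; 72 hr exposure; 3.7% formaldehyde fix, 0.5% Triton perm; sheep anti-p53/Cy5 + Hoechst; ArrayScan 20x, 6 images/well; gain/loss fit vs DMSO.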

Assay [18] is described as follows: APR_HepG2_MitoMass_72hr: Apredica 72-hour HepG2 Assay for Mitochondrial Mass (AID 2282924).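 Also: MitoTracker Red CMXRos stain intensity per cell imaged as mitochondrial mass.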 The conditions noted are these: high-content imaging, actives raise or lower the signal. The method in brief:
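HepG2, 72 hr cmpd, 10 conc 0.39–200 uM in dup, DMSO 0.5% v/v. MitoTracker Red CMXRos 250 nM 30 min pre-fix; formaldehyde 3.7% fix 30 min RT. HCS imaging, gain/loss fit vs DMSO.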

Assay [19] is described as follows: APR_HepG2_NuclearSize_72hr: Apredica 72-hour HepG2 Assay for Nuclear Size (AID 2282925). The following applies: high-content imaging, actives raise or lower the signal. The method in brief:
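HepG2; cpd 0.39–200 uM, 10 conc, duplicate; 72 h; DMSO 0.5% v/v; fix 3.7% formaldehyde 30 min RT; Triton permeabilization; Hoechst 2 ug/mL; HCS imaging 20x; nuclear diameter; gain/loss fit vs DMSO.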

For assay [20], the target named is Retinoic acid receptor alpha (Homo sapiens) (UniProt P10276). Kind of assay: ATG_DR5_RAR_CIS: Attagene CIS-FACTORIAL HepG2 Assay for human Retinoic Acid Receptor Alpha (RARE), DR5 submotif (AID 2282934). The following applies: HepG2 Attagene cis-factorial RARE DR5 reporter, mRNA; actives raise or lower the signal. In outline:
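Transient MRTU transfection of HepG2; 24 h compound treatment; TriZol RNA, oligo(dT) RT, PCR, FAM labelling, capillary electrophoresis. Bidirectional fit vs DMSO. Endogenous TF activity at DR5 RARE.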

Sequence of Aryl hydrocarbon receptor (Homo sapiens) (P35869 whole entry, looked up): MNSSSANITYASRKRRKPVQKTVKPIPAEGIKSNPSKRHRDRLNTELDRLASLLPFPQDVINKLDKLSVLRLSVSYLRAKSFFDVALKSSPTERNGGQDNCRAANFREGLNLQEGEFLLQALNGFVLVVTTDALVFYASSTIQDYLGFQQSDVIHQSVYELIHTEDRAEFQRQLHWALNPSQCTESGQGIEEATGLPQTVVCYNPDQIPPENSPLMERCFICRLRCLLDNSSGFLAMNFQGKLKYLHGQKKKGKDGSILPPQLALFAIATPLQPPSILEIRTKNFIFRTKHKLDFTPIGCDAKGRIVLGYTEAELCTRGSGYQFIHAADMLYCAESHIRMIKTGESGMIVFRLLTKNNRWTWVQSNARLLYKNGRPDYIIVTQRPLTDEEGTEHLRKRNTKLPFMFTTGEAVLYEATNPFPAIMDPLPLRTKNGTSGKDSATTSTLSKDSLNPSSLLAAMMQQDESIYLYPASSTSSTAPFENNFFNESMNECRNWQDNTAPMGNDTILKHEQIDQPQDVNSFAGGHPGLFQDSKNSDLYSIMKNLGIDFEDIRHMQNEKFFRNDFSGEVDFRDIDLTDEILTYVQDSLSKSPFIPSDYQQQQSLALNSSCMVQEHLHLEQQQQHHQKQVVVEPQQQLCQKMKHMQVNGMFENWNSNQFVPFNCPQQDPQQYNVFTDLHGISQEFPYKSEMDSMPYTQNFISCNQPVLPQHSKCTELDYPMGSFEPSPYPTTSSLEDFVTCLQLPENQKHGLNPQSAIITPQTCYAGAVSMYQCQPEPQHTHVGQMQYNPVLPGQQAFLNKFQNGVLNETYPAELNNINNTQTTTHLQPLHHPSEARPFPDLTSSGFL
Sequence of CCAAT/enhancer-binding protein beta (Homo sapiens) (P17676 whole entry, looked up): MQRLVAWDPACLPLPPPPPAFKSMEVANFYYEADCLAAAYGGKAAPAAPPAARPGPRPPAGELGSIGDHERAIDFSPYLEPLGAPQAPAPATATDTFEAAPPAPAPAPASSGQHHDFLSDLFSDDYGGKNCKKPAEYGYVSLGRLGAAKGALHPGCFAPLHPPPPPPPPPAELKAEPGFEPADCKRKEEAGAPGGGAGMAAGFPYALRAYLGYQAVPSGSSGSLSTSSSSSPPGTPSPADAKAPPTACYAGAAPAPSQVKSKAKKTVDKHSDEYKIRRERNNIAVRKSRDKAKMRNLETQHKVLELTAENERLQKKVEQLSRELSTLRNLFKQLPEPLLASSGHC
Sequence of Retinoic acid receptor alpha (Homo sapiens) (P10276 whole entry, looked up): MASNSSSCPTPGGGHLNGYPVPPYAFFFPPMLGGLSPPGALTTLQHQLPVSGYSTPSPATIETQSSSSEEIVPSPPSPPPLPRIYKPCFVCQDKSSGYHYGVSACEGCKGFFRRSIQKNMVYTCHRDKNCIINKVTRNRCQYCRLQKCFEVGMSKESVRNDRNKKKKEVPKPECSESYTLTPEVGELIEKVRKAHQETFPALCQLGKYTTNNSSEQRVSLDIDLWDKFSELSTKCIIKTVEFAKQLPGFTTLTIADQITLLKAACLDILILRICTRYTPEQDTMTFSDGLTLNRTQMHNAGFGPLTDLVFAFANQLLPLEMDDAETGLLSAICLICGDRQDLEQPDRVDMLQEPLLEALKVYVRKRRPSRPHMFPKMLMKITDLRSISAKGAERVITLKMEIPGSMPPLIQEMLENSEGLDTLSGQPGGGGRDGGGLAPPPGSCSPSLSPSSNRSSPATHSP

For the molecule `CC(C)OB(OC(C)C)OC(C)C`, the outcome in assay [1], in assay [2], in [3], in [4], in assay [5] and in [6] was inactive. Also, the molecule was called inactive in assay [7] and in assay [8].

On to `CCC(CC)CO`, for which the result in assay [1], in [2], in assay [3], in assay [4], in assay [5] and in assay [6] was inactive. In addition, the molecule was classed as inactive in assay [7] and in [8].

A word on the AC50: it is the concentration at which the activity in the assay is half-maximal. Consider `C[C@]12CC[C@@H]3c4ccc(O)cc4CC[C@H]3[C@@H]1CC[C@@H]2O`, for which the concentration at half-maximal activity (AC50) in [9] was 28.6 µM (active); in assay [10], 30.7 µM (active); in assay [12], 32.8 µM (active); in assay [14] it was 24.5 µM (active); in assay [17], 25.6 µM (active); in assay [5], 27.7 µM (active) and 62.5 µM (active). For the same molecule, the AC50 in assay [7] is 65.8 µM (active). Further, the molecule was classed as inactive in assay [11], in assay [13], in assay [15], in assay [16], in [18] and in [19]. In addition, the outcome in assay [1], in assay [2], in [4], in [5], in [6] and in [7] was inactive. The molecule was classed as inactive in assay [8] and in assay [20].

Turning to `C1COCO1`, the outcome in assay [1], in assay [2], in assay [3], in [4], in assay [5] and in assay [6] was inactive. Besides, the call in [7] and in [8] was inactive.

On to `CC(C)(C)c1cc(CCC(=O)OCCSCCOC(=O)CCc2cc(C(C)(C)C)c(O)c(C(C)(C)C)c2)cc(C(C)(C)C)c1O`, for which the molecule was called inactive in assay [1], in assay [2], in [3], in assay [4], in assay [5] and in [6]. Further, the outcome in [7] and in [8] was inactive.
